Source: PMC7862700, “An all-to-all approach to the identification of sequence-specific readers for epigenetic DNA modifications on cytosine”

Key:
Assay in all cases: DAPPL (digital affinity profiling via proximity ligation, sequencing); 10 mM Tris-HCl pH 7.5, 50 mM NaCl, 1 mM DTT, 4% glycerol, room temperature, 30 min; GST-TFs on glutathione beads, 16-mer random dsDNA library, 0.1% formaldehyde crosslink after washing; high values mean tight binding
FEV = target: T1, FEV (Homo sapiens, UniProt Q99581 1-238); conditions: protein: recombinant; tags: N-terminal GST; dsDNA, one strand shown
T1 sequence: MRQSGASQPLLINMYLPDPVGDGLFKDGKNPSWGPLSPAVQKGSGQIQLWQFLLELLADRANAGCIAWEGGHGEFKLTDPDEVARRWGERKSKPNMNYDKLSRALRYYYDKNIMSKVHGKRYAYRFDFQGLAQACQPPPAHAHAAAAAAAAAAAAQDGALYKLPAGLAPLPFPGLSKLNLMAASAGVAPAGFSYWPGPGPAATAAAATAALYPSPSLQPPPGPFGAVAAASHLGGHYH
Outline: (§1)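 Human transcription factors fused to GST were expressed in yeast, captured on glutathione beads, given DNA barcodes and pooled with a GST-only negative control. Pools were incubated with 200 nmole of a 16-mer random double-stranded DNA library in Tris/NaCl/DTT/glycerol buffer at room temperature for 30 min. They were then washed, crosslinked with 0.1% formaldehyde, proximity-ligated (BsaI/T4 ligase, 1 h, 37 °C), PCR-amplified and sequenced on an Illumina NextSeq500. Binding signal is each 6-mer's read frequency for a factor divided by its frequency for the GST control.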

ETV5 = ETV5 (Homo sapiens, UniProt P41161 1-510); conditions: protein: recombinant; tags: N-terminal GST; dsDNA, one strand shown
ETV5, sequence (P41161 whole entry): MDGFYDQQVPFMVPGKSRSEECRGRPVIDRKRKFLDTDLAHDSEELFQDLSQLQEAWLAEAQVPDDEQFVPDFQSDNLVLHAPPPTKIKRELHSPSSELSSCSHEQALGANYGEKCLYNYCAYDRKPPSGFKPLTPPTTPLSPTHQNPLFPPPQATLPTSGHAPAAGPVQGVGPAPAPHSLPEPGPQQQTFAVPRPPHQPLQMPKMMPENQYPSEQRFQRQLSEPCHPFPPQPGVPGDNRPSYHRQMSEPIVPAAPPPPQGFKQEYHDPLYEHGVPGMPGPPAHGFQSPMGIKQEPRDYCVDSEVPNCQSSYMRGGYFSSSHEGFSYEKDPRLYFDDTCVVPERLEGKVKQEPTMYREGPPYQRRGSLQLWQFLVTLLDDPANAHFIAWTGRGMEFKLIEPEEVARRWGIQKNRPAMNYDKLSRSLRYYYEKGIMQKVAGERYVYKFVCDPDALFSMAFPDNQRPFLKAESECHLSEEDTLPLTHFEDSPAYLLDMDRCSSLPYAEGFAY
Outline: as §1

HSF1 = HSF1 (Homo sapiens, UniProt Q00613 1-529); conditions: protein: recombinant; tags: N-terminal GST; chain copies: 3; dsDNA, one strand shown
HSF1, sequence (Q00613 whole entry): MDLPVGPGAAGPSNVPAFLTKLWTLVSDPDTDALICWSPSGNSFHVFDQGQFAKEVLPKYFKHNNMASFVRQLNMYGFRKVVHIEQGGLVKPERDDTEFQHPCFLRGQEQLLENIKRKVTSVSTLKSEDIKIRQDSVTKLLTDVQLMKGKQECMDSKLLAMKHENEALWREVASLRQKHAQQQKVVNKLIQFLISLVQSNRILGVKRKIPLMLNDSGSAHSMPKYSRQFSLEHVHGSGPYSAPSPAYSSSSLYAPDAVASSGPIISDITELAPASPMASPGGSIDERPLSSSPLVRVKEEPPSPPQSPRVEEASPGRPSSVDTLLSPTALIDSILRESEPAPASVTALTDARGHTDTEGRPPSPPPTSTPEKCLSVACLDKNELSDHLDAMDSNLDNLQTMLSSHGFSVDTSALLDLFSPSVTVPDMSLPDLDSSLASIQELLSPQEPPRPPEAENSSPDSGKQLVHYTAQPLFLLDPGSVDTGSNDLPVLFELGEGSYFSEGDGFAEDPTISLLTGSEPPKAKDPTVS
Outline: as §1

SPIC = target: T2, SPIC (Homo sapiens, UniProt Q8N5J4 1-248); conditions: protein: recombinant; tags: N-terminal GST; dsDNA, one strand shown
T2 sequence: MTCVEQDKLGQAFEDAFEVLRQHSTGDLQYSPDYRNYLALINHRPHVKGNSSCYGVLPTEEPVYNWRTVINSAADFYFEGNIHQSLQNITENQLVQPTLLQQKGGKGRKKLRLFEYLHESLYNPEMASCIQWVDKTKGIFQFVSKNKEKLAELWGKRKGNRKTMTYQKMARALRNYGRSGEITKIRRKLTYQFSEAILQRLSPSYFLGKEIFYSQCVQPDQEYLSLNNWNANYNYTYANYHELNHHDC
Outline: as §1

ELF4 = ELF4 (Homo sapiens, UniProt Q99607 1-663); conditions: protein: recombinant; tags: N-terminal GST; dsDNA, one strand shown
ELF4, sequence (Q99607 whole entry): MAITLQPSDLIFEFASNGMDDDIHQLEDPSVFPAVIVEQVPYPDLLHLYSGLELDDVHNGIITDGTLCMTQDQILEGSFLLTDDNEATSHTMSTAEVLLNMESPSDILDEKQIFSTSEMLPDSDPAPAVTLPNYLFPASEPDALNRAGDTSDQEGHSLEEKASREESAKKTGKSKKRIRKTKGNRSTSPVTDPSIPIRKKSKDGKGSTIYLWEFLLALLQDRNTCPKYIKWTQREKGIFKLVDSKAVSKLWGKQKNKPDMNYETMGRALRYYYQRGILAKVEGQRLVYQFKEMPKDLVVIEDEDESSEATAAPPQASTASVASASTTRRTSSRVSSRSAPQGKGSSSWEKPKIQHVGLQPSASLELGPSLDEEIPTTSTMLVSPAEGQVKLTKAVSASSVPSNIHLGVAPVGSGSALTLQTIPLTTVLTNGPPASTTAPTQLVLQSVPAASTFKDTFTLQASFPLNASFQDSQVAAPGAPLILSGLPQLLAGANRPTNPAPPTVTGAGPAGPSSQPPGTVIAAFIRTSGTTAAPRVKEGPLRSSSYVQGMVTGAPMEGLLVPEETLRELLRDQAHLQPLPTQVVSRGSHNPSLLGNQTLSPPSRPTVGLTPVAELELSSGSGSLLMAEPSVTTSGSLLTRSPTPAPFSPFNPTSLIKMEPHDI
Outline: as §1

ELK4 = target: T3, ELK4 (Homo sapiens, UniProt P28324-2 1-405); conditions: protein: recombinant; tags: N-terminal GST; dsDNA, one strand shown
T3 sequence: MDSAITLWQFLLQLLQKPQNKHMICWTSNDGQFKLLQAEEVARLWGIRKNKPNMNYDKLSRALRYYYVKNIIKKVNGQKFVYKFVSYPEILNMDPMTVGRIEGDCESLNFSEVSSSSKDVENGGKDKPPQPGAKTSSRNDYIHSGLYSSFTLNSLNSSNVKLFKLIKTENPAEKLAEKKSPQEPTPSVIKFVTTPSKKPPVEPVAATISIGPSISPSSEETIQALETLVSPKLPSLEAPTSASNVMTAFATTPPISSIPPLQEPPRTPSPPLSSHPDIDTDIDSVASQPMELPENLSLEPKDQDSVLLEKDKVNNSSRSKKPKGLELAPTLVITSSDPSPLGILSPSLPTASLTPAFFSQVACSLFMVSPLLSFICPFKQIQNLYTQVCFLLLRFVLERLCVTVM
Outline: as §1

ETV2 = target: T4, ETV2 (Homo sapiens, UniProt O00321 1-342); conditions: protein: recombinant; tags: N-terminal GST; dsDNA, one strand shown
T4 sequence: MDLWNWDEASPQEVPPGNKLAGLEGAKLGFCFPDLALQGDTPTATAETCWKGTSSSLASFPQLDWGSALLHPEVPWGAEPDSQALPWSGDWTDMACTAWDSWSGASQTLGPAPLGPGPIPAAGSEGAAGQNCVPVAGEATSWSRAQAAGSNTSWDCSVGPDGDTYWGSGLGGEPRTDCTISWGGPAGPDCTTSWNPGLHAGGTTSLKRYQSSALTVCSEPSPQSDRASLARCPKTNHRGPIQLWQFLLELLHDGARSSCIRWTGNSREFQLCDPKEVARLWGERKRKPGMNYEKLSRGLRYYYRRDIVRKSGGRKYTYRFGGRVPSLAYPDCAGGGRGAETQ
Outline: as §1

ELF3 = target: T5, ELF3 (Homo sapiens, UniProt P78545 1-371); conditions: protein: recombinant; tags: N-terminal GST; dsDNA, one strand shown
T5 sequence: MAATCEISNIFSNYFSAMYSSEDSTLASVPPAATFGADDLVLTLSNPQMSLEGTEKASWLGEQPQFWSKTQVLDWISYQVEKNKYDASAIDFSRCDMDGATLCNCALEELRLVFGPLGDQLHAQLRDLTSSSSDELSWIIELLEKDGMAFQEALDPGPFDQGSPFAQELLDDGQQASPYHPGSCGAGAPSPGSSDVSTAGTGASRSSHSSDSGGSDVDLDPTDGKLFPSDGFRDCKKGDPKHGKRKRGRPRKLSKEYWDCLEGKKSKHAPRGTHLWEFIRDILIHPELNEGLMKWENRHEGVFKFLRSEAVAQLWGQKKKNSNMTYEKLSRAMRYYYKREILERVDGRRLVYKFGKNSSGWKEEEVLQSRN
Outline: as §1

CRX = CRX (Homo sapiens, UniProt O43186 1-299); conditions: protein: recombinant; tags: N-terminal GST; dsDNA, one strand shown
CRX, sequence (O43186 whole entry): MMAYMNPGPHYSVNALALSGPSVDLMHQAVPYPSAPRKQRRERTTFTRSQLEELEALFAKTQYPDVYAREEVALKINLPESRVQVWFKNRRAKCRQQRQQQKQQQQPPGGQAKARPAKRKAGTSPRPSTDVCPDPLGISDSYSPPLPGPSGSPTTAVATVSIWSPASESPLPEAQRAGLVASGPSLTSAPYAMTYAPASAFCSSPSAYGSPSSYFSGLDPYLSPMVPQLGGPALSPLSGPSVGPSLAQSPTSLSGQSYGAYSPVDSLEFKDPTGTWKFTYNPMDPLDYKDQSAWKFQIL
Outline: as §1

ETV1 = ETV1 (Homo sapiens, UniProt P50549 1-477); conditions: protein: recombinant; tags: N-terminal GST; dsDNA, one strand shown
ETV1, sequence (P50549 whole entry): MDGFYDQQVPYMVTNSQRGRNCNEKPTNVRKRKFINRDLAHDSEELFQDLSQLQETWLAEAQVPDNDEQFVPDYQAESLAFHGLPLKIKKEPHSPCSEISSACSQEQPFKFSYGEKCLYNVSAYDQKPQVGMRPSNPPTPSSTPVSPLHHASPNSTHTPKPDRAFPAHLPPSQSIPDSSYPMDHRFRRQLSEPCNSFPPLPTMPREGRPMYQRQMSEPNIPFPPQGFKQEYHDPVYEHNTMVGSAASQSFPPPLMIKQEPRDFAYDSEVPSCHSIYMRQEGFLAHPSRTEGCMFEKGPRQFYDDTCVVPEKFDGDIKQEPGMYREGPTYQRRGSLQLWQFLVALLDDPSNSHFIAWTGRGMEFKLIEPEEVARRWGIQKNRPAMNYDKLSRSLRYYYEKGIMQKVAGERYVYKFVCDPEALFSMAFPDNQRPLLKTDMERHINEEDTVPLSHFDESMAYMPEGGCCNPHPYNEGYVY
Outline: as §1

TAAATG
binding signal (FEV): 1.18 fold enrichment (6-mer frequency, TF over GST control) | binding signal (ETV5): 1.38 fold enrichment (6-mer frequency, TF over GST control) | binding signal (HSF1): 1.37 fold enrichment (6-mer frequency, TF over GST control) | binding signal (SPIC): 1.46 fold enrichment (6-mer frequency, TF over GST control) | binding signal (ELF4): 1.25 fold enrichment (6-mer frequency, TF over GST control) | binding signal (ELK4): 1.39 fold enrichment (6-mer frequency, TF over GST control) | binding signal (ETV2): 1.31 fold enrichment (6-mer frequency, TF over GST control) | binding signal (ELF3): 1.34 fold enrichment (6-mer frequency, TF over GST control) | binding signal (CRX): 1.69 fold enrichment (6-mer frequency, TF over GST control) | binding signal (ETV1): 1.37 fold enrichment (6-mer frequency, TF over GST control)
